From PubChem BioAssay (NCI)
Where “and” joins values, the source holds several entries; their conditions need not be identical. Equal values may be shown once. This is part of a sample that, as a whole, favours compounds with a hit. Of some 83,000 tested, about 20% had one in any assay.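 Activity criterion: percent growth below 10, measured after cells in 96-well plates were exposed to a single compound concentration for 48 hours.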 Calls of active or inactive are those of the source.

How the values were obtained:
Assay in all cases: NCI-60 one-dose screen, 48 h (100 = growth as untreated, 0 = no growth, -100 = all killed)
[1] = tested on: HCT-15 colon; conditions: 10 µM
[2] = tested on: HT29 colon; conditions: 10 µM
[3] = tested on: SNB-75 CNS; conditions: 10 µM
[4] = tested on: SNB-19 CNS; conditions: 10 µM
[5] = tested on: U251 CNS; conditions: 10 µM unless noted
[6] = tested on: PC-3 prostate; conditions: 10 µM
[7] = tested on: SK-MEL-5 melanoma; conditions: 10 µM unless noted
[8] = tested on: UACC-62 melanoma; conditions: 10 µM
[9] = tested on: LOX IMVI melanoma; conditions: 10 µM unless noted
[10] = tested on: SK-MEL-28 melanoma; conditions: 10 µM
[11] = tested on: EKVX NSCLC; conditions: 10 µM
[12] = tested on: SN12C renal; conditions: 10 µM
[13] = tested on: UO-31 renal; conditions: 10 µM
[14] = tested on: TK-10 renal; conditions: 10 µM
[15] = tested on: ACHN renal; conditions: 10 µM
[16] = tested on: A498 renal; conditions: 10 µM
[17] = tested on: CCRF-CEM leukemia; conditions: 10 µM
[18] = tested on: SK-MEL-2 melanoma; conditions: 10 µM
[19] = tested on: CAKI-1 renal; conditions: 10 µM
[20] = tested on: MOLT-4 leukemia; conditions: 10 µM

Measured: growth

COc1ccc(CC(=O)c2ccc(O)cc2O)cc1
inactive: [1] 131% | [2] 112% | [3] 111% | [4] 121% | [5] 116% | [6] 109% | [7] 103% | [8] 120% | [9] 108% | [10] 139% | [11] 104% | [12] 123% | [13] 98.5% | [14] 122% | [15] 118% | [16] 128% | [17] 104%

OCC(O)C(O)C(O)C(/C=N/Nc1ccccc1)=N/Nc1ccccc1 (configuration not stated)
inactive: [1] 75% | [2] 93.2% | [3] 66.3% | [4] 97.4% | [5] 90.9% | [6] 72.6% | [7] 86.8% | [8] 43.6% | [9] 51.8% | [10] 103% | [18] 121% | [12] 95.9% | [13] 61.1% | [14] 91.8% | [15] 67.5% | [19] 78% | [16] 43.9% | [17] 75.4% | [20] 101%

Cc1cc(NS(=O)(=O)c2ccc(N=Nc3cc(N=Nc4ccc(S(=O)(=O)Nc5cc(C)nc(C)n5)cc4)c4c(NC(=O)C(Cl)Cl)cccc4c3OC(=O)C(Cl)Cl)cc2)nc(C)n1 (tested in a mixture with another compound)
inactive: [1] 88.8% and 84.2% | [2] 118% | [3] 75.6% and 61.7% | [4] 97.4% and 95.7% | [5] 97.5% and 97.7% | [6] 97.4% and 106% | [7] 96.9% and 87.6% | [8] 99.8% and 95.8% | [9] 92.6% and 104% | [10] 111% | [12] 100% and 101% | [13] 68.9% and 72.2% | [14] 148% and 150% | [15] 89.5% and 94.4% | [19] 96.7% and 88.6% | [16] 116% and 101% | [17] 95.3% and 99.6% | [20] 102% and 105%

CCC(C)(C)c1cc(O)c(C(C)(C)CC)cc1O
inactive: [1] 43.8% | [2] 28.5% | [3] 52.1% | [4] 21.8% | [5] 30.4% | [6] 32.3% | [7] 22.8% | [8] 35.4% | [9] 13% | [10] 43.5% | [18] 24.4% | [11] 43.4% | [12] 36.5% | [14] 63.2% | [15] 43.4% | [19] 41.4% | [16] 50.1% | [20] 24.7%

Oc1ccc(N=Nc2ccccn2)c(O)c1
inactive: [1] 30.5% | [2] 21.6% | [3] 54.6% | [4] 31.2% | [5] 24.2% | [6] 36.1% | [10] 31.7% | [18] 27.8% | [11] 24.1% | [12] 20.5% | [14] 36.1% | [15] 13.8% | [16] 59.2%
active: [8] -34.1% | [9] 8.85% | [13] 5.48% | [17] 3.95% | [20] 4.34%

CC1=CC(C)=Nc2ccc(Cl)cc2N1
inactive: [1] 113% | [2] 119% | [3] 90.4% | [4] 106% | [5] 101% | [6] 91.9% | [8] 103% | [9] 91.4% | [10] 124% | [18] 109% | [11] 108% | [12] 104% | [13] 85.9% | [14] 117% | [15] 105% | [19] 89.8% | [16] 106% | [17] 93.9% | [20] 97.5%

OC(CN1CCCC2CCCCC21)c1cc2ccccc2c2ccccc12 (configuration not stated)
inactive: [1] 22.5% | [3] 12.5% | [4] 43.6% | [5] 28.2% | [6] 38.5% | [10] 49.4% | [18] 42.8% | [11] 42.3% | [12] 49.7% | [13] 35.6% | [14] 52.6% | [15] 29.1% | [19] 41.2% | [16] 58.8% | [17] 68.2%
active: [2] 1.91% | [7] -84.6% | [9] -19.9% | [20] -1.89%

NNc1c2ccccc2nc2ccccc12
inactive: [1] 35.1% | [2] 34.5% | [3] 55% | [4] 56.9% | [5] 48% | [6] 50.7% | [7] 22% | [8] 45.2% | [9] 58.7% | [10] 76.7% | [11] 58.3% | [12] 52.2% | [13] 61.4% | [14] 45.4% | [15] 46.7% | [16] 49.3% | [17] 37.7% | [20] 29%

CCCCCC(C)c1ccc(O)c(C)c1 (configuration not stated)
inactive: [1] 103% | [2] 103% | [3] 92.1% | [5] 107% | [6] 103% | [7] 104% | [9] 98% | [10] 111% | [18] 104% | [11] 108% | [13] 83.5% | [14] 107% | [15] 101% | [19] 103% | [16] 81.9% | [20] 93%

O=C1C=C(O)c2ccccc2C1=O.[Ag]
inactive: [1] 88.2% | [2] 81.9% | [3] 87.9% | [4] 102% | [6] 78.7% | [8] 108% | [10] 92.3% | [12] 103% | [13] 82.9% | [14] 157% | [15] 95.2% | [19] 94.4% | [16] 93.3% | [17] 101% | [20] 105%
